Measurements reported in PubChem BioAssay (EPA / NIEHS).
Where “and” joins values, the source holds several entries; their conditions need not be identical. Identical values can stand only once. Where a structure was tested more than once in an assay, its records may differ in their call. Calls of active or inactive are those of the source. How the source made its calls: active means hit-call score of the fitted dose curve at least 0.9, where 1 is the maximum; inactive means score below 0.9.

Experiments:
[1] = APR_HepG2_CellLoss_72hr: Apredica 72-hour HepG2 Assay for Cell Loss (AID 2282915); conditions: high-content imaging
Method in brief: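 HepG2 cells exposed 72 h to compound at 0.39–200 uM (10 concentrations, duplicate) in 0.5% DMSO. Fixed with 3.7% formaldehyde and Hoechst 33342-stained. Imaged at 20x; nuclear count gives cell number, fitted bidirectionally versus DMSO.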

[2] = APR_HepG2_P-H2AX_72hr: Apredica 72-hour HepG2 Assay for H2AX Phosphorylation (AID 2282916); conditions: imaging, actives raise or lower the signal;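 further: phospho-histone H2A.x immunostain intensity per cell marking DNA damage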
Method in brief: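 Phospho-histone H2A.x immunofluorescence, multiplexed with Hoechst and c-Jun, quantified by high-content imaging. Compounds applied to HepG2 for 72 h across ten concentrations (0.39–200 uM, 0.5% DMSO), in duplicate; DMSO baseline.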

[3] = APR_HepG2_MitoMembPot_72hr: Apredica 72-hour HepG2 Assay for Mitochondrial Membrane Potential (AID 2282917); conditions: imaging, actives raise or lower the signal
Method in brief: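 HepG2 cells dosed 72 hr with compound at 0.39–200 uM in duplicate, 0.5% v/v DMSO final. Mitochondria stained with 250 nM MitoTracker Red CMXRos for 30 min before formaldehyde fixation, imaged by high-content fluorescence; bidirectional fit versus DMSO.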

[4] = APR_HepG2_MitoticArrest_72hr: Apredica 72-hour HepG2 Assay for Mitotic Arrest (AID 2282918); conditions: high-content imaging, actives raise or lower the signal
Method in brief: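 HepG2 cells were exposed for 72 hr to compound at 0.39–200 uM (10 concentrations, duplicate) in 0.5% v/v DMSO, fixed in 3.7% formaldehyde, immunostained for phospho-histone H3 with Hoechst 33342 and imaged by high-content fluorescence; bidirectional fits versus DMSO.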

[5] = APR_HepG2_MicrotubuleCSK_72hr: Apredica 72-hour HepG2 Assay for Microtubule CSK Stabilty (AID 2282919); conditions: HepG2 microtubule cytoskeleton, high-content imaging, actives raise or lower the signal
Method in brief: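 HepG2, 72 hr cmpd exposure, 0.39–200 uM (10 pts, duplicate), 0.5% DMSO. 3.7% formaldehyde fix, 0.5% Triton perm, anti-alpha-tubulin/Cy5 plus Hoechst. HCS fluorescence intensity; bidirectional fit vs DMSO baseline; taxol as positive control.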

[6] = APR_HepG2_P-H2AX_24hr: Apredica 24-hour HepG2 Assay for H2AX Phosphorylation (AID 2282920); conditions: high-content imaging, actives raise or lower the signal
Method in brief: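 HepG2 human liver cells were exposed for 24 hr to compounds at 0.39–200 uM in duplicate, with 0.5% v/v DMSO final. Fixed cells were immunostained for phospho-histone H2A.x plus Hoechst 33342, imaged by HCS fluorescence, and fitted bidirectionally against DMSO.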

[7] = APR_HepG2_StressKinase_72hr: Apredica 72-hour HepG2 Assay for Stress Kinase (AID 2282921); conditions: HepG2 stress kinase (phospho-c-Jun) imaging, actives raise or lower the signal
Method in brief: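 Stress kinase signal is phospho-c-Jun immunofluorescence (1:500 primary, Cy3 secondary) in fixed, permeabilized human HepG2 cells imaged at 20x. Exposure lasted 72 hr over ten concentrations from 0.39 to 200 uM, 0.5% DMSO, in duplicate. Bidirectional fit versus DMSO.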

[8] = APR_HepG2_StressKinase_24hr: Apredica 24-hour HepG2 Assay for Stress Kinase (AID 2282922); conditions: HepG2 stress kinase (phospho-c-Jun) imaging, actives raise or lower the signal
Method in brief: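 Read-out: phospho-c-Jun immunofluorescence (Cy3 secondary) quantified by high-content imaging at 20x, nuclei defined by Hoechst 33342. Human HepG2 liver cells dosed 24 hr, 0.39–200 uM, DMSO 0.5% v/v; gain or loss of signal fitted relative to DMSO.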

[9] = APR_HepG2_p53Act_72hr: Apredica 72-hour HepG2 Assay for p53 Activation (AID 2282923); conditions: high-content imaging, actives raise or lower the signal;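 further: average cellular p53 protein immunofluorescence intensity in HepG2 cells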
Method in brief: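 After 72 h with compound (ten points, 0.39 to 200 uM, final DMSO 0.5% v/v), fixed HepG2 cells were labelled with sheep anti-p53 and Hoechst 33342 and imaged; gain or loss versus DMSO scored.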

[10] = APR_HepG2_MitoMass_72hr: Apredica 72-hour HepG2 Assay for Mitochondrial Mass (AID 2282924); conditions: high-content imaging, actives raise or lower the signal;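 further: MitoTracker Red CMXRos stain intensity per cell imaged as mitochondrial mass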
Method in brief: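 Read-out: MitoTracker Red fluorescence intensity from automated imaging (20x, six fields per well) in human HepG2 liver cells. Dosing ran 72 hr, 0.39–200 uM, 0.5% DMSO; bidirectional curve fitting versus DMSO baseline.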

[11] = APR_HepG2_NuclearSize_72hr: Apredica 72-hour HepG2 Assay for Nuclear Size (AID 2282925); conditions: high-content imaging, actives raise or lower the signal
Method in brief: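 Read-out: nuclear diameter from Hoechst 33342 images (ArrayScan, 20x, six fields/well), via cell-cycle image analysis. HepG2 were dosed 0.39–200 uM for 72 hr in 0.5% DMSO. Bidirectional fit relative to DMSO.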

[12] = ATG_CRE_CIS: Attagene CIS-FACTORIAL HepG2 Assay for human cAMP Responsive Element (CRE) binding protein 3 (AID 2282926); conditions: HepG2 CRE cis-reporter, Attagene multiplexed mRNA; actives raise or lower the signal
Method in brief: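 Capillary electrophoresis of 6-FAM-labelled, HpaI-digested PCR products quantified reporter transcripts. These came from HepG2 transiently transfected with cis-element reporters and exposed to test chemicals for 24 hours, with DMSO defining baseline activity.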

[13] = target: CCAAT/enhancer-binding protein beta (Homo sapiens) (UniProt P17676); assay: ATG_C_EBP_CIS: Attagene CIS-FACTORIAL HepG2 Assay for human CCAAT/Enhancer Binding Protein (C/EBP) beta (AID 2282927); conditions: HepG2 Attagene cis-factorial transcription factor reporter; actives raise or lower the signal
Chain of CCAAT/enhancer-binding protein beta (Homo sapiens) (P17676 whole entry, looked up): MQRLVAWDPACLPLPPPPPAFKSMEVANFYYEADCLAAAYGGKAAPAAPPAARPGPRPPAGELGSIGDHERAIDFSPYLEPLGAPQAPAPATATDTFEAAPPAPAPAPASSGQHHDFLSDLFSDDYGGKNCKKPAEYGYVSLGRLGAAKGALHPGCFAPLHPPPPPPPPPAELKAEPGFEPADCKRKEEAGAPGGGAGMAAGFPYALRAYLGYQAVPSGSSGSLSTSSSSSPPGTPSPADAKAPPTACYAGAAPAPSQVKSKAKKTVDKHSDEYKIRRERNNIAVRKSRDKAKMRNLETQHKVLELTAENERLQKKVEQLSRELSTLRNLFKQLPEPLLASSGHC
Method in brief: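 Transiently transfected HepG2 (MRTU library, endogenous TF-driven promoters); 24 h dosing; total RNA → oligo(dT) RT → PCR → 6-FAM primer extension → HpaI digest → CE; fit bidirectionally vs DMSO.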

[14] = ATG_CMV_CIS: Attagene CIS-FACTORIAL HepG2 Assay for human CMV (Internal Marker) (AID 2282928); conditions: HepG2 CMV promoter reporter, transcription factor profiling; actives raise or lower the signal;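 further: endpoint acts as a background internal control marker rather than a target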
Method in brief: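 Readout: fluorescent reporter cDNA fragments separated by capillary electrophoresis after RT-PCR and HpaI cut. Cells: HepG2 carrying transfected cis-promoter reporter constructs, dosed 24 h. Endpoint serves as background internal-marker control, fit bidirectionally versus DMSO.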

[15] = ATG_DR4_LXR_CIS: Attagene CIS-FACTORIAL HepG2 Assay for human Liver X Receptor (LXR), DR4 submotif (AID 2282929); conditions: HepG2 Attagene DR4 cis-reporter, mRNA transcription; actives raise or lower the signal
Method in brief: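 The endpoint is DR4-element-driven reporter transcripts after 24 h chemical exposure of transfected HepG2 cells. These were measured via RT-PCR and capillary electrophoresis, and gain or loss of signal was fitted relative to DMSO controls.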

[16] = target: Aryl hydrocarbon receptor (Homo sapiens) (UniProt P35869); assay: ATG_Ahr_CIS: Attagene CIS-FACTORIAL HepG2 Assay for human Aryl Hydrocarbon Receptor (Ahr) (AID 2282930); conditions: HepG2 AhR cis-factorial reporter transcription; actives raise or lower the signal
Chain of Aryl hydrocarbon receptor (Homo sapiens) (P35869 whole entry, looked up): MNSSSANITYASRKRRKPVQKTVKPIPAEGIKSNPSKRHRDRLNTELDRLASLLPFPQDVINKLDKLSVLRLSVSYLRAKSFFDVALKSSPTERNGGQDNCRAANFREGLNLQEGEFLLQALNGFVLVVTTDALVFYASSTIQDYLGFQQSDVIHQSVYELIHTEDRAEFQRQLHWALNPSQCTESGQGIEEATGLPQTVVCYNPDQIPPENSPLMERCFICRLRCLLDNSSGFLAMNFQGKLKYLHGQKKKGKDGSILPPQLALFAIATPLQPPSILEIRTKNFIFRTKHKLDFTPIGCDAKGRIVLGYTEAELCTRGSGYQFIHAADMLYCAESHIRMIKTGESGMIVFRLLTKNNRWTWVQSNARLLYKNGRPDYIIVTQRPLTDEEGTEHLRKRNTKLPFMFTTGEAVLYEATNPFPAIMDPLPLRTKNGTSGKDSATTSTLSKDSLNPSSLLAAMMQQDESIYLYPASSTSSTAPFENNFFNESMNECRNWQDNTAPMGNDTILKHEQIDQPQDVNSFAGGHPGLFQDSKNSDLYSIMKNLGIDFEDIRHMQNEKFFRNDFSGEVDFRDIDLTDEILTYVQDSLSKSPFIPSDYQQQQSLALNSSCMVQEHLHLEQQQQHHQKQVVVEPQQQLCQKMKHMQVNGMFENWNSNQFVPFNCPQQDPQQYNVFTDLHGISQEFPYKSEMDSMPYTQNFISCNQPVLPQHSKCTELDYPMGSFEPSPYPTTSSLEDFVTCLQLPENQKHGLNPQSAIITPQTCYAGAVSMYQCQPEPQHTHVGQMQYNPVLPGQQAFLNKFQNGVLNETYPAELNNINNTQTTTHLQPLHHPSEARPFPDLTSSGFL
Method in brief: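 Read-out: reporter mRNA quantified by RT-PCR with fluorescent primer extension and capillary electrophoresis. Human HepG2 liver cells carried transfected cis-promoter reporter units and were exposed to chemical for 24 h; gain or loss fitted relative to DMSO.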

[17] = ATG_AP_1_CIS: Attagene CIS-FACTORIAL HepG2 Assay for human Activator Protein 1 (AP-1) (AID 2282931); conditions: HepG2 Attagene cis-factorial AP-1 reporter mRNA; actives raise or lower the signal
Method in brief: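 Readout is reporter transcript level from endogenous transcription factor activity, quantified by RT-PCR with fluorescent primer extension and capillary electrophoresis. Transiently transfected HepG2 cells, 24 h exposure. Curves fitted both directions versus DMSO.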

[18] = ATG_AP_2_CIS: Attagene CIS-FACTORIAL HepG2 Assay for human Activator Protein 2 (AP-2) (AID 2282932); conditions: HepG2 AP-2 cis-reporter, Attagene transcription factor profiling; actives raise or lower the signal
Method in brief: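 Liver-derived HepG2 line, cis-reporter system measuring endogenous factors; 24 h dosing; reporter mRNA detected by fluorescent RT-PCR and capillary electrophoresis.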

[19] = ATG_BRE_CIS: Attagene CIS-FACTORIAL HepG2 Assay for human Bone Morphogenetic Protein (BMP) Response Element (BRE) (AID 2282933); conditions: HepG2 BMP response element reporter, Attagene transcription factor profiling; actives raise or lower the signal
Method in brief: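 Endogenous transcription factor activity at a BMP response element was monitored in transfected HepG2 cells 24 h after dosing. Fluorescent RT-PCR products were resolved by capillary electrophoresis, and activity was fitted in both directions versus DMSO.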

[20] = target: Retinoic acid receptor alpha (Homo sapiens) (UniProt P10276); assay: ATG_DR5_RAR_CIS: Attagene CIS-FACTORIAL HepG2 Assay for human Retinoic Acid Receptor Alpha (RARE), DR5 submotif (AID 2282934); conditions: HepG2 Attagene cis-factorial RARE DR5 reporter, mRNA; actives raise or lower the signal;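 on AC50: reporter responds to endogenous RAR alpha beta and gamma in HepG2 not RARA alone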
Chain of Retinoic acid receptor alpha (Homo sapiens) (P10276 whole entry, looked up): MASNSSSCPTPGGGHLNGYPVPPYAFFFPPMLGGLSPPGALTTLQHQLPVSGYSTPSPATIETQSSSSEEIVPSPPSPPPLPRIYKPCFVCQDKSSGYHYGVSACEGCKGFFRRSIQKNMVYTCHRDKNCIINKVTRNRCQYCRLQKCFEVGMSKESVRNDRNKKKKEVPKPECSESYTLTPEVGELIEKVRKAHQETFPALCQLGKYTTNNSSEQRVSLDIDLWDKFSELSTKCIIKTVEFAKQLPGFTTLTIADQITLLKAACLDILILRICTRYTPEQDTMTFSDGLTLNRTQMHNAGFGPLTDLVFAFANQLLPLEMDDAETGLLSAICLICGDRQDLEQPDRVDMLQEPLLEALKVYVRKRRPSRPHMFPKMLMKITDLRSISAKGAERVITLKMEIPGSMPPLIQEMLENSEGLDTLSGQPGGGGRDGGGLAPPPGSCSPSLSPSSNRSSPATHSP
Method in brief: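 Read-out: DR5-driven reporter transcript measured by RT-PCR, 6-FAM primer extension, HpaI digest and capillary electrophoresis. Human HepG2 liver cells carry transiently transfected cis-element reporter constructs; dosing lasts 24 h. Gain or loss of signal fitted against DMSO baseline.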

Measured: AC50

COP(=S)(OC)Oc1ccc(SC)c(C)c1
inactive: [1] | [2] | [3] | [4] | [5] | [6] | [7] | [8] | [9] | [10] | [11] | [12] | [13] | [14] | [17] | [18] | [19] | [20]
active: [15] 29.2 µM | [16] 10.6 µM

COC(=O)c1ccccc1CS(=O)(=O)NC(=O)Nc1nc(OC)cc(OC)n1
inactive: [1] | [2] | [3] | [4] | [5] | [6] | [7] | [8] | [9] | [10] | [11] | [12] | [13] | [14] | [15] | [16] | [17] | [18] | [19] | [20]

C[C@H]1[C@H](c2ccc(Cl)cc2)SC(=O)N1C(=O)NC1CCCCC1
inactive: [2] | [4] | [6] | [7] | [8] | [9] | [10] | [11] | [12] | [13] | [16] | [18] | [20]
active: [1] 33.5 µM | [3] 100 µM | [5] 44.5 µM | [14] 13.8 µM | [15] 81.4 µM | [17] 23.1 µM | [19] 17.7 µM

ClC1C(Cl)C(Cl)C(Cl)C(Cl)C1Cl (stereo not given)
active: [1] 57.2 µM | [12] 16 µM | [13] 61.8 µM | [14] 65.5 µM | [15] 116 µM and 21.7 µM | [17] 47.9 µM | [19] 10.5 µM | [20] 11 µM and 5.74 µM
inactive: [1] | [2] | [3] | [4] | [5] | [6] | [7] | [8] | [9] | [10] | [11] | [12] | [13] | [14] | [15] | [16] | [17] | [18] | [19] | [20]

Oc1ccc(Cl)cc1Cc1ccccc1
inactive: [1] | [2] | [3] | [4] | [5] | [6] | [7] | [8] | [9] | [10] | [11] | [12] | [13] | [14] | [15] | [16] | [17] | [18] | [19] | [20]
active: [1] 70 µM [middle of 6 runs] | [2] 112 µM and 122 µM and 34.5 µM | [3] 116 µM and 35.4 µM and 66.2 µM | [5] 111 µM and 62.5 µM | [6] 114 µM [middle of 4 runs] | [7] 113 µM and 122 µM and 34.3 µM | [8] 150 µM and 99 µM | [9] 111 µM and 125 µM | [10] 88 µM | [11] 110 µM | [12] 13.4 µM | [13] 8.76 µM | [14] 15.2 µM | [15] 11.2 µM and 14.2 µM and 13.4 µM | [17] 12.7 µM | [18] 17.6 µM | [19] 9.67 µM
